Most compounds without a hit are left out; they make up all but 10% or so of the library.
Sfp inh: inhibitors of Bacillus subtilis Sfp phosphopantetheinyl transferase; Q9F4F7; Biochemical Sfp PPTase activity, qHTS; Potency, µM, for inactives: largest response in the series, negative = inhibition, hits mostly inhibitors; actives 3.5% (n = 310,000);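 further: the enzyme is Sfp with the accession as filed and its product quenches rhodamine fluorescence; potency means the concentration at half of the fitted maximal effect; 0% = enzyme reaction without inhibitor and -100% = no enzyme wells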
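Buffer: 50 mM Hepes-Na pH 7.6, 10 mM MgCl2, 0.01% Nonidet P-40, 0.01% BSA. Enzyme 15 nM, pre-exposed to compound 15 min; substrates then added and fluorescence change tracked over 30 min.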
MmCpn inh: blocks the Methanococcus maripaludis chaperonin Mm-Cpn; purified Mm-Cpn ATPase, ADP Transcreener TR-FRET; Potency, µM (titrated, usually from 76.9 µM), for the others: top-dose activity, negative = inhibition, most hits filed as inhibitors; actives 0.031% (n = 330,000); AID 504842; further: potency means the concentration at half of the fitted maximal effect; nearly all actives have a fitted effect of over 80% in size
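TR-FRET (320 nm excitation; 590 and 665 nm emission) reports ADP made from 10 uM ATP by 25 nM enzyme; compounds were preincubated 10 min, reaction run 30 min, both at 37°C.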
VDR inh: inhibitors of human vitamin D receptor; Potency, µM, without a hit: max response, negative = inhibition, hits mostly inhibitors; VDR-SRC2-3 peptide fluorescence polarization, 2 h; P11473; AID 504847; actives 0.93% (n = 400,000); further: potency means the concentration at half of the fitted maximal effect
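Fluorescence polarization assay measuring small-molecule disruption of VDR binding to the coregulator peptide SRC2-3. Compounds were pin-transferred (23 nl) into the reagent mix and incubated 2 h at room temperature before reading.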
PLK1 PBD block: PLK1 (human) polo-box domain binding inhibition; actives 2.8% (n = 360,000); AID 720504; Potency, µM, for the others: max response, negative = inhibition, usual class: inhibitors; P53350; Plk1 PBD binding of FITC phosphopeptide, fluorescence polarization; further: potency means the concentration at half of the fitted maximal effect; series mostly up to about 57 µM; nearly all actives have a fitted effect of over 65% in size
Target sequence (P53350 whole entry, looked up, the tested form may be a part): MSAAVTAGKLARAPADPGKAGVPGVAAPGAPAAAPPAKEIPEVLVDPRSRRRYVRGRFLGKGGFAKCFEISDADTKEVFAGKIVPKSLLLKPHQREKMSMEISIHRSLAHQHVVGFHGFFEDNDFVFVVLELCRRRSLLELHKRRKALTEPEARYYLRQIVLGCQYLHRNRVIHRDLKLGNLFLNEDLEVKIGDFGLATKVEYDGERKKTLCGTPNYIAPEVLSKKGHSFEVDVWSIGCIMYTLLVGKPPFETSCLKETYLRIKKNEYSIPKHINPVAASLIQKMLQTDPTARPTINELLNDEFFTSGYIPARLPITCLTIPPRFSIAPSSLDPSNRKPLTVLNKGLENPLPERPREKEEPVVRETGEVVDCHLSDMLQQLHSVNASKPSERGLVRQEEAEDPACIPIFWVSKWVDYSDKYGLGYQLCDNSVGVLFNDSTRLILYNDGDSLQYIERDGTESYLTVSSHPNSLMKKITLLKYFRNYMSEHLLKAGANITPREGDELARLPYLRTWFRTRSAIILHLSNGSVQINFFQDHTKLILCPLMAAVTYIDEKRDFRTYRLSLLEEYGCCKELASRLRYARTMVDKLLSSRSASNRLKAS
G9a block: blocks human histone lysine methyltransferase G9a | Q96KQ7 | G9a H3K9 monomethylation, AlphaScreen, 2 h | Potency, µM (doses to about 102 µM), for inactives: at the top dose activity, negative = inhibition, actives largely listed as inhibitors | actives 8.8% (n = 350,000); further: potency means the concentration at half of the fitted maximal effect; nearly all actives have a fitted effect of over 75% in size
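Quantitative HTS format: methyltransferase activity on a biotin-tagged H3K9 peptide is measured by AlphaScreen, using a rabbit anti-monomethyl-H3K9 antibody with streptavidin donor and anti-IgG acceptor beads. Final levels are 20 nM enzyme, 500 nM peptide, 20 uM SAM; 2 h RT.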
CCT modulator: modulators of cytosolic chaperonin (CCT/TRiC) activity | purified chaperonin ATPase assay, HTRF ADP detection, 30 min | activity change, % (concentration not given with the values), hits read low | actives 0.3% (n = 360,000); in the data active means activity change below about -30%
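TRiC (40 or 20 nM final, by batch activity) in 30 mM Tris pH 7.4, 100 mM KCl, 5 mM MgCl2, 1 mM DTT was treated with compound at 76 uM single dose, then 10 uM ATP, 30 min at 37 °C. ADP was read by HTRF Transcreener.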
The depositor's hits bear a star; ? = inconclusive; . = no result given; [ ] = remark or other dose. Unless noted, the call rests on the fitted dose curve; in most records, active means well fitted curve in the direction sought with a large enough effect; inconclusive means small, poorly fitted or top-dose-only effect, or another doubt; inactive means no such curve, though single readings can be large; an effect the other way counts as inactive or inconclusive. Unless noted, on the % scale 0 is the no-effect control and ±100 the full control effect.

SMILES	Sfp inh	MmCpn inh	VDR inh	PLK1 PBD block	G9a block	CCT modulator
O=C(CS(=O)(=O)c1ccccc1)Nc1ccc(Cl)cn1	5%	-1%	-23%	-6%	52%	1
CCOC(=O)C1CCN(c2cc3c(cc2NC(=O)c2ccccc2Br)n(C)c(=O)n3C)CC1	-10%	-5%	-27%	-10%	.	0
CCS(=O)(=O)c1ccc(O)c(NC(=O)/C=C/c2ccc(Cl)cc2)c1	-10%	2%	-1%	-12%	-4%[59 µM]	-9
N#Cc1c(NC(=O)c2ccc(Br)o2)n(-c2ccccc2)c2nc3ccccc3nc12	-7%	-2%	8.9µM*	?	-11%[12.7 µM]	-3
Fc1ccc(CSc2nc3ncccc3[nH]2)cc1	-20%	1%	-5%	?	50µM*	-1
CCCCC[C@H](O)/C=C/C=C\CCCCCCCCCC(=O)O	-11%	.	-2%	.	.	.
COc1ncc2nc(CCc3ccccc3)c(=O)n(Cc3cccs3)c2n1	?	.	1%	.	7%[12.7 µM]	.
COCCCn1c(=O)c2ccccc2n(Cc2ccccc2)c1=O	-19%	-6%	-16%	-8%	6.3µM*	-1
O=C(Nc1ccc2c(c1)N(C1CCCC1)C(=O)c1ccccc1S2)c1ccccc1	.	.	12%	.	-12%[59 µM]	.
COc1ccc2c(c1OC)C(Cc1ccccc1)N1CCc3cc4c(cc3C1C2)OCO4 (stereo not drawn)	56µM*	.	?	.	.	.
CC(C)[C@H](NC(N)=O)C(=O)Nc1cccc(S(=O)(=O)N2CCOCC2)c1	-22%	0%	-19%	?	35µM*	2
COc1ccc(OC)c(C2C(C(=O)c3cccs3)=C(O)C(=O)N2CCN(C)C)c1 (stereo not drawn)	-3%	2%	2%	-5%	50µM*	0
CSc1nsc(/C=C/Nc2ccc(C)cc2)c1C#N	-1%	.	6%	9%	2.2µM*	-7
CCOC(=O)c1cc(C)n(CC2CCC(C(=O)Nc3cccc(C(C)=O)c3)CC2)c1C (stereo not drawn)	.	.	-8%	.	?	.
CCCSc1ncc(Cl)c(C(=O)Nc2ccc(S(=O)(=O)N3CCCC(C)C3)cc2)n1 (stereo not drawn)	.	.	15%	.	-27%[59 µM]	.
Cc1cc(C)c(NC(=O)Cn2ccn(-c3cccc(Cl)c3)c(=O)c2=O)c(C)c1	.	.	8%	.	28%[59 µM]	.
COc1ccc(CN(Cc2ccco2)c2cnc(S(C)(=O)=O)nc2C(=O)Nc2ccc(C)c(Cl)c2)cc1	.	.	2%	.	?	.
COC(=O)c1ccc(C(NC(=O)OCc2ccccc2)/C(C)=C/[C@@H](C)C(=O)NCCO)cc1 (stereo partly drawn)	1%	.	.	.	.	.
CN(Cc1ccccc1)C(=O)CN1CCN(S(=O)(=O)c2ccc(Cl)c(Cl)c2)CC1	.	1%	15%	-4%	?	-2
Cc1ccc(C)c(/C(O)=C2\C(=O)C(=O)N(CCCN3CCOCC3)C2c2cccnc2)c1 (stereo not drawn)	15%	-1%	-15%	-9%	?	1
CNC(=S)NCCc1cc2c(OC)ccc(OC)c2[nH]c1=O	-7%	0%	?	19µM*	?	0
CCc1ccc(NC(=O)CC2C(=O)NCCN2C(=O)c2ccc(F)cc2)cc1 (stereo not drawn)	10%	0%	-12%	-19%	3%[59 µM]	-4
N#Cc1cc2c(nc1SCc1ccccc1)CCCCC2	-14%	3%	-21%	3.8µM*	227%	0
COc1cc(CNCc2ccc(OC)c(OC)c2OC)cc(OC)c1	-2%	3%	-14%	-12%	?	-3
O=C(O)c1ccccc1NS(=O)(=O)c1ccc(N/N=C/c2cccc(O)c2O)c([N+](=O)[O-])c1	.	.	-27%	?	.	-2
SMILES	Sfp inh	MmCpn inh	VDR inh	PLK1 PBD block	G9a block	CCT modulator
COc1ccccc1C(=O)Nc1nnc(S(=O)(=O)N2CCCCC2)s1	10%	-5%	-3%	-6%	19%	1
CCn1c(SCc2cccc(C(=O)O)c2)nnc1-c1ccccc1	21%	1%	-15%	0%	56µM*	-6
O=C(CSc1nc2c(c(=O)[nH]1)CCC2)Nc1cccc(O)c1	.	.	10%	.	-37%[59 µM]	.
COc1ccc2nc(NC(=O)c3nc(S(=O)(=O)Cc4ccccc4F)ncc3Cl)sc2c1	.	.	-5%	.	-37%[59 µM]	.
O=[N+]([O-])c1ccccc1N/N=C/c1cc2ccccc2nc1Cl	8%	3%	-7%	-3%	50µM*	-13
O=C(NCCO)/C(=C\c1ccco1)NC(=O)c1ccco1	-9%	-2%	-12%	-13%	32µM*	3
O=C(CN1C(=O)C2(SCC(=O)N2c2cccc(Cl)c2)c2ccccc21)NC1CCCCC1 (stereo not drawn)	.	.	7%	.	0%[59 µM]	.
COc1cc(OC)c(Cl)cc1N	6%	-1%	-29%	6.7µM*	?	0
CCN(CC)c1ccc(C(=S)NC2CCCCC2)cc1	32µM*	1%	?	24µM*	-147%[59 µM]	1
COc1ccccc1N1CCN(/N=C/c2cccc(OC)c2OC)CC1	5%	-2%	-1%	-11%	50µM*	-2
O=C(CCCN1C(=O)c2ccccc2C1=O)Nc1nccs1	-8%	-2%	10%	-14%	?	-1
CCCOc1ccc(CNC(=O)c2oc3ccc4c(c3c2C)C(=O)CC(C)(CC)O4)cc1 (stereo not drawn)	.	.	4%	.	-26%[59 µM]	.
O=C(CSc1nnc(NC(=O)C2CC(=O)N(c3ccccc3)C2)s1)NCC1CCCO1 (stereo not drawn)	3%	0%	-21%	-13%	40µM*	-2
O=C(CSc1nnc(-c2ccccn2)o1)Nc1ccccc1	1%	-1%	6%	?	.	0
O=C(NCc1n[nH]c(=S)n1-c1cccc(Cl)c1)c1cccs1	12%	2%	-6%	?	20µM*	-1
COc1ccc(-c2ccc(/C=C3/C(=N)N4C(C)=CSC4=NC3=O)o2)c([N+](=O)[O-])c1	13%	-2%	-19%	-6%	7.1µM*	-1
O=C1CCC(=O)N1c1nc2n(n1)C(c1ccccc1)C=C(c1ccc(Br)cc1)N2 (stereo not drawn)	?	-5%	1%	-21%	25µM*	-2
Cc1ccc(N2CC(C(=O)OCC(=O)Nc3cc(C)on3)CC2=O)c(C)c1 (stereo not drawn)	16%	-3%	8%	-3%	17%	-4
Cc1cccn2c(Nc3ccccc3)c(-c3ccccn3)nc12	15%	1%	-9%	-7%	40µM*	0
O=C(CN1C(=O)/C(=C/c2ccccc2)SC1=S)NC1CCS(=O)(=O)C1 (stereo not drawn)	-12%	0%	3%	-4%	-9%	0
Cc1cc(OC(C)C(=O)N2CCN(CCc3ccccn3)CC2)ccc1Cl (stereo not drawn)	.	.	1%	.	-29%[59 µM]	.
CC1=C(C(=O)Nc2ccccc2C)C(c2ccc[nH]2)n2ncnc2N1 (stereo not drawn)	.	.	3%	.	-4%[59 µM]	.

Source: PubChem (National Center for Advancing Translational Sciences (NCATS))
